The values below come from PubChem BioAssay (NCI).

Where “and” joins values, the source holds several entries; their conditions need not be identical. Equal entries are not always repeated. Compounds without any hit were thinned out: in the full panel of roughly 83,000, 20% have a hit.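 Single-concentration screen, 48 h exposure, 96-well plates. Endpoint: percent growth. Below 10 = active.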 Calls of active or inactive are those of the source.

The test system of this assay is MCF7 breast. The experiment in a line: NCI-60 one-dose screen, 48 h (100 = growth as untreated, 0 = no growth, -100 = all killed). As to conditions: 10 µM unless noted.
In the case of `Cc1sccc1C(=S)Nc1ccc(Cl)c(/C=N/OC(C)(C)C)c1`, the growth was -73.5% [100 µM] (active) and -46.7% [100 µM] (active).
With `Nc1nc(Nc2cc(F)c(Cl)c(F)c2)cc(=O)[nH]1`, the growth was 65.9% [100 µM] (inactive) and -23.3% [100 µM] (active).
As to `CC(=O)Nc1c(C)cc2c(nc3n2CCC3OC(C)=O)c1[N+](=O)[O-]` (centres undefined), the growth was 105% [100 µM] (inactive) and 101% [100 µM] (inactive).
On to `O=c1c(-c2ccc3c(c2)OCO3)coc2c3c(ccc12)OCO3`, for which the growth was -45% [100 µM] (active) and -62.5% [100 µM] (active).
Consider `COc1ccc(C2=C(N)c3ccccc3C2=O)cc1`, for which the growth is 79.1% [100 µM] (inactive) and 72.9% [100 µM] (inactive).
The result for `Cc1ccnc2[nH]c(-c3ccc(F)cc3)cc(=O)c12` reads 22.1% [100 µM] (inactive) and 5.04% [100 µM] (active); that for `CCCCOC(=O)C1CN2C(=NC1(C(F)(F)F)C(F)(F)F)Sc1ccccc12` (centres undefined), 6.83% [100 µM] (active) and 25.5% [100 µM] (inactive); that for `CCOc1cc2c(cc1O)C(=O)C[C@@H]1[C@@H]2CC[C@]2(C)[C@@H](O)CC[C@@H]12`, 4.23% [100 µM] (active) and -100% [100 µM] (active).
As for `COC(=O)C(=O)C(C(=O)C(=O)Nc1ccccc1C(=O)OC)c1nc2ccc(C(=O)c3ccccc3)cc2[nH]c1=O` (centres undefined), the growth was 58.7% [100 µM] (inactive) and 7.77% [100 µM] (active).
